Reference: PubChem BioAssay (EPA / NIEHS)
Inconclusive results are not listed. Activity calls are given as the source filed them. How the source made its calls: active means hit-call score of the fitted dose curve at least 0.9, where 1 is the maximum; inconclusive means response in the unintended direction; inactive means score below 0.9.

How the values were obtained:
[1] = target: Estrogen receptor (Homo sapiens) (UniProt P03372); assay: OT_ER_ERaERa_0480: Odyssey Thera (OT) 8-hour HEK293T Protein-Complementation Assay for Estrogen Receptor-alpha/-alpha Homodimer (AID 2283351);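 further: rise in fluorescence from reassembled reporter fragments on ERα LBD homodimer in nucleus or whole cell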
Method in brief: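 HEK293T, stable ERα LBD (aa 310-547) PCA homodimer; 8 h compound exposure; fluorescence intensity, laser scanning cytometer; positive fitting direction, DMSO baseline.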

[2] = target: T1, Estrogen receptor (Homo sapiens) + Estrogen receptor beta (Homo sapiens) (UniProt P03372+Q92731); assay: OT_ER_ERaERb_0480: Odyssey Thera (OT) 8-hour HEK293T Protein-Complementation Assay for Estrogen Receptor-alpha/-beta Heterodimer (AID 2283352)
Method in brief: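 Compound added to HEK293T cells carrying split-reporter-tagged ER-alpha and ER-beta LBDs, incubated 8 hours, then imaged by laser scanning cytometer. Signal rise in nucleus, or nucleus and cytoplasm, over vehicle was fitted in the positive direction.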

[3] = target: T1, Estrogen receptor (Homo sapiens) + Estrogen receptor beta (Homo sapiens); assay: OT_ER_ERaERb_1440: Odyssey Thera (OT) 24-hour HEK293T Protein-Complementation Assay for Estrogen Receptor-alpha/-beta Homodimer (AID 2283356);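 further: heteromer of ER alpha and ER beta binding domains; hits raise reporter fluorescence and both agonists and antagonists give an increase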
Method in brief: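 Stable HEK293T PCA line, ERα LBD 310-547 + ERβ LBD 263-489 fused to reporter fragments; 24 h treatment; fluorescence read by laser scanning cytometry; positive fitting direction relative to DMSO.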

[4] = target: Estrogen receptor beta (Homo sapiens) (UniProt Q92731); assay: OT_ER_ERbERb_0480: Odyssey Thera (OT) 8-hour HEK293T Protein-Complementation Assay for Estrogen Receptor-beta/-beta Homodimer (AID 2283357);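 further: active means signal gain over DMSO baseline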
Method in brief: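 Fluorescence intensity, nuclear for agonists and nuclear plus cytoplasmic for antagonists, was quantified by laser scanning cytometry versus vehicle after 8 h treatment. The cells were HEK293T stably carrying ER beta LBD fragment-complementation partners.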

PGR (gene 5241) = PGR (gene 5241) (UniProt P06401); assay: NVS_NR_hPR: NovaScreen (NVS) Nuclear Receptor Binding Assay for human Progestron Receptor (PR) (AID 2283360);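 further: active means loss of bound radioligand signal versus DMSO baseline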
Method in brief: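 Cell-free radioligand binding using receptor protein extracted from T47D cells, read by scintillation counting 18 hours after dosing. Loss of signal relative to DMSO baseline indicates displacement; primary screen single concentration 25 uM in duplicate, actives followed in concentration series.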

[5] = target: human Thyroid Receptor Alpha (TRa), THRA (gene 7067) (UniProt P10827); assay: NVS_NR_hTRa_Antagonist: NovaScreen (NVS) Nuclear Receptor Binding Assay for human Thyroid Receptor Alpha Antagonism (TRa) (AID 2283362);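 further: activity is loss of signal relative to DMSO baseline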
Method in brief: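 Extracted protein, cell-free; 1 h incubation after dosing; AlphaLISA chemiluminescence binding readout. DMSO = baseline/neg ctrl; signal loss = activity. Primary: duplicate, 25 uM; secondary: conc. series on actives.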

[6] = target: Androgen Receptor/SRC-1 Co-activator, AR (gene 367) (UniProt P10275); assay: OT_AR_ARSRC1_0960: Odyssey Thera (OT) 16-hour HEK293T Protein-Complementation Assay for Androgen Receptor/SRC-1 Co-activator (AID 2283353);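 further: actives raise the signal above DMSO so potency reflects increased AR and SRC-1 complex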
Method in brief: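 Split-Venus PCA, AR/SRC-1 fusions, stable HEK293T; 16 h compound exposure; imaged at 488 and 635 nm; N/C ratio (488 nm channel), min 400 cells/image; positive-direction fit, DMSO baseline.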

[7] = target: Androgen Receptor/SRC-1 Co-activator, AR (gene 367) (UniProt P10275); assay: OT_AR_ARSRC1_0480: Odyssey Thera (OT) 8-hour HEK293T Protein-Complementation Assay for Androgen Receptor/SRC-1 Co-activator (AID 2283354);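 further: hits raise the complementation signal above DMSO so AC50 marks enhancers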
Method in brief: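 HEK293T cells stably expressing AR and SRC-1 fused to Venus YFP fragments, imaged 8 h after dosing. Complementation fluorescence scored as nuclear/cytoplasmic ratio at 488 nm in at least 400 cells per image; gain fitted versus DMSO.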

[8] = target: rat Androgen Receptor (AR), Ar (gene 24208) (UniProt P15207); assay: NVS_NR_rAR: NovaScreen (NVS) Nuclear Receptor Binding Assay for rat Androgen Receptor (AR) (AID 2283366)
Method in brief: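 Cell-free radioligand binding on extracts of prostate from testosterone-pretreated rats, read by filter-based scintillation counting 18 h after dosing. Loss of bound signal fitted positively versus DMSO; primary screen in duplicate at 25 uM, actives followed up in concentration series.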

[9] = target: human Peroxisome Proliferator-activated Receptor alpha (PPARa), PPARA (gene 5465) (UniProt Q07869); assay: NVS_NR_hPPARa: NovaScreen (NVS) Nuclear Receptor Binding Assay for human Peroxisome Proliferator-activated Receptor alpha (PPARa) (AID 2283359);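 further: activity means loss of TR-FRET signal versus DMSO baseline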
Method in brief: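 Cell-free TR-FRET binding assay with extracted PPARα protein, read 1 h after dosing. Primary screen in duplicate at 25 uM, with actives retested in concentration series. Loss of signal versus DMSO.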

[10] = target: guinea pig Sigma Receptor, Non-selective Binding, SIGMAR1 (gene 100135589) (UniProt Q60492); assay: NVS_OR_gSIGMA_NonSelective: NovaScreen (NVS) Nuclear Receptor Binding Assay for guinea pig Sigma Receptor, Non-selective Binding (AID 2283367)
Method in brief: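 Radioligand displacement on guinea pig brain membranes, read by filter-based scintillation counting 1 h after dosing. Loss of signal versus DMSO; initial duplicate single-point screen at 25 uM, actives followed in concentration series.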

[11] = target: Glucocorticoid receptor (Homo sapiens) (UniProt P04150); assay: NVS_NR_hGR: NovaScreen (NVS) Nuclear Receptor Binding Assay for human Glucocorticoid Receptor (GR) (AID 2283363);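 further: activity is loss of specific radioligand binding signal relative to DMSO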
Method in brief: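 Cell-free radioligand displacement assay on extracted human GR, read 16 h after dosing by filter-based scintillation counting. Screened in duplicate at 25 uM, then concentration series for actives; loss of signal versus DMSO baseline.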

[12] = target: Nuclear receptor subfamily 1 group I member 2 (Homo sapiens) (UniProt O75469); assay: NVS_NR_hPXR: NovaScreen (NVS) Nuclear Receptor Binding Assay for human Pregnane X Receptor (PXR) (AID 2283365);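 further: a drop in FRET signal versus DMSO baseline means the compound binds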
Method in brief: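 Human PXR protein, cell-free; compound added, incubated 2 h, TR-FRET read. Signal decrease vs DMSO = binding. Screened 25 uM duplicate, actives re-run as dilution series.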

[13] = target: Peroxisome proliferator-activated receptor gamma (Homo sapiens) (UniProt P37231); assay: NVS_NR_hPPARg: NovaScreen (NVS) Nuclear Receptor Binding Assay for human Peroxisome Proliferator-activated Receptor gamma (PPARg) (AID 2283370)
Method in brief: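 Chemicals were tested first in duplicate at 25 uM, then in concentration series if active. Binding to cell-free PPARg protein was measured by fluorescence polarization after 2 h, with loss of signal scored against DMSO.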

[14] = tested on: guinea pig Dopamine Transporter (DAT), gene 100714898; assay: NVS_TR_gDAT: NovaScreen (NVS) Transporter Assay for guinea pig Dopamine Transporter (DAT) (AID 2283369);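 further: active compounds lower bound radioligand signal relative to DMSO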
Method in brief: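 Scintillation counts of filter-retained radioligand report binding to guinea pig striatal membranes after 2 h. Activity scored as signal loss relative to DMSO, first at 25 uM in duplicate, then in concentration series to 50 uM.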

[15] = target: rat Mineralocorticoid Receptor (MR), Nr3c2 (gene 25672) (UniProt P22199); assay: NVS_NR_rMR: NovaScreen (NVS) Nuclear Receptor Binding Assay for rat Mineralocorticoid Receptor (MR) (AID 2283355)
Method in brief: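 Cell-free radioligand binding to mineralocorticoid receptor from adrenalectomized rat brain supernatant, scintillation counting after 24 h. Primary screen in duplicate at 25 uM; actives retested in concentration series. Loss of specific binding versus DMSO.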

Peroxisome proliferator-activated receptor gamma (Homo sapiens), sequence (P37231 whole entry, looked up): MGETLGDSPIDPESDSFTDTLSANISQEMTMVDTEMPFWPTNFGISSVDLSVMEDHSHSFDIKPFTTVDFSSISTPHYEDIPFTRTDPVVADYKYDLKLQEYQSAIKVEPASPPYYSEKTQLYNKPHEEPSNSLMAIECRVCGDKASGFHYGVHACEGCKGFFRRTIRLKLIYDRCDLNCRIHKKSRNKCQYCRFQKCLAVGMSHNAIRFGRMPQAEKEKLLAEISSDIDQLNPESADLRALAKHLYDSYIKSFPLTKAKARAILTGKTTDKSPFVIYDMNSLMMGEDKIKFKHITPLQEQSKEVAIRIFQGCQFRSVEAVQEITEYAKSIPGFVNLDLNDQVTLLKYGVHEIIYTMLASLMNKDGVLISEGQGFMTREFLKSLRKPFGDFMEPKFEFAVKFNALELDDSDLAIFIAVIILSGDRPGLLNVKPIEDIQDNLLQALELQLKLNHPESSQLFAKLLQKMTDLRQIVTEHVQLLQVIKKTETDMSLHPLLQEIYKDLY
human Peroxisome Proliferator-activated Receptor alpha (PPARa), PPARA (gene 5465), sequence (Q07869 whole entry, looked up): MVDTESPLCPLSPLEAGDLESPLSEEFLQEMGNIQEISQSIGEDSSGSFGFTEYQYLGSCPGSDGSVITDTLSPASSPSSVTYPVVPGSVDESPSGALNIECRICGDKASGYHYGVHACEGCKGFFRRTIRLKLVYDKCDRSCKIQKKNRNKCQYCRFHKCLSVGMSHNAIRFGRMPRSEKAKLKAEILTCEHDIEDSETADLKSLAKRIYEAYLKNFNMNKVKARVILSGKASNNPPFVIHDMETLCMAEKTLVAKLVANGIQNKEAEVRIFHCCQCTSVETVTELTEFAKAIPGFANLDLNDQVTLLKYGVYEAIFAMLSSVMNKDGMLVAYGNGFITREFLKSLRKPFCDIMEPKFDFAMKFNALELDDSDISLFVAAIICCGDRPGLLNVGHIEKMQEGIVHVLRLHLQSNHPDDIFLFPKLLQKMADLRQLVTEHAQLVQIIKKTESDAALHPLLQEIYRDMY
Estrogen receptor (Homo sapiens), sequence (P03372 whole entry, looked up, the tested form may be a part): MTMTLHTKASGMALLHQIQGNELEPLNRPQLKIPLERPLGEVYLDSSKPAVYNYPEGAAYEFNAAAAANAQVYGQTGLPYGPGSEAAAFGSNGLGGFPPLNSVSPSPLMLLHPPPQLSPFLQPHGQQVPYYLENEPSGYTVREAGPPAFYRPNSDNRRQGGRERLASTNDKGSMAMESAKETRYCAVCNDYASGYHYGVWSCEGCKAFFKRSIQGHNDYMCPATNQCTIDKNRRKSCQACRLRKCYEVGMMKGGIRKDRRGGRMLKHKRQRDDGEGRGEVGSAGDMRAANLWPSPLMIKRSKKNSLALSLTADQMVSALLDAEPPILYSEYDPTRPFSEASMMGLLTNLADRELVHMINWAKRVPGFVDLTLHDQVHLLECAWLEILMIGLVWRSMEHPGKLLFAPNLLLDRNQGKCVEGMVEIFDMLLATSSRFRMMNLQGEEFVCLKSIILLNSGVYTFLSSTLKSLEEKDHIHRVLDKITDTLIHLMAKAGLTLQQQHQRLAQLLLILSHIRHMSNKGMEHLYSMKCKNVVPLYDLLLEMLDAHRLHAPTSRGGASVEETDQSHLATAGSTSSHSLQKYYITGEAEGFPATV
T1 sequence (P03372 whole entry, looked up): as the sequence (P03372 whole entry, looked up, the tested form may be a part) above
T1 sequence (Q92731 whole entry, looked up): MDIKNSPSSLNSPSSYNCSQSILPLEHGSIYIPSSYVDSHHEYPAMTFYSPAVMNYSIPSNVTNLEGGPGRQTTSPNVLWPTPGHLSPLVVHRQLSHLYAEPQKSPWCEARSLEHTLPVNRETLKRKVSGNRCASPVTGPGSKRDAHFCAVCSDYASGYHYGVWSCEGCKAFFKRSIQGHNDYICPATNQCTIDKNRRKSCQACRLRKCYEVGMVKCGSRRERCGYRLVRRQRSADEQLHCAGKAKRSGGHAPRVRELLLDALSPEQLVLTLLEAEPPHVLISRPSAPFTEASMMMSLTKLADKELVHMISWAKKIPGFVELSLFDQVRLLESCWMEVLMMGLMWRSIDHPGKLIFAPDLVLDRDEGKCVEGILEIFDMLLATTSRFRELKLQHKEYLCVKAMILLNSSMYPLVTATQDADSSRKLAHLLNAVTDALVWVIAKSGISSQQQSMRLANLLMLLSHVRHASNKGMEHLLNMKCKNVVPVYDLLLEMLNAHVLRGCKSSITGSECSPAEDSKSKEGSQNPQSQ
Estrogen receptor beta (Homo sapiens), sequence (Q92731 whole entry, looked up, the tested form may be a part): as the sequence (Q92731 whole entry, looked up) above
Androgen Receptor/SRC-1 Co-activator, AR (gene 367), sequence (P10275 whole entry, looked up, the tested form may be a part): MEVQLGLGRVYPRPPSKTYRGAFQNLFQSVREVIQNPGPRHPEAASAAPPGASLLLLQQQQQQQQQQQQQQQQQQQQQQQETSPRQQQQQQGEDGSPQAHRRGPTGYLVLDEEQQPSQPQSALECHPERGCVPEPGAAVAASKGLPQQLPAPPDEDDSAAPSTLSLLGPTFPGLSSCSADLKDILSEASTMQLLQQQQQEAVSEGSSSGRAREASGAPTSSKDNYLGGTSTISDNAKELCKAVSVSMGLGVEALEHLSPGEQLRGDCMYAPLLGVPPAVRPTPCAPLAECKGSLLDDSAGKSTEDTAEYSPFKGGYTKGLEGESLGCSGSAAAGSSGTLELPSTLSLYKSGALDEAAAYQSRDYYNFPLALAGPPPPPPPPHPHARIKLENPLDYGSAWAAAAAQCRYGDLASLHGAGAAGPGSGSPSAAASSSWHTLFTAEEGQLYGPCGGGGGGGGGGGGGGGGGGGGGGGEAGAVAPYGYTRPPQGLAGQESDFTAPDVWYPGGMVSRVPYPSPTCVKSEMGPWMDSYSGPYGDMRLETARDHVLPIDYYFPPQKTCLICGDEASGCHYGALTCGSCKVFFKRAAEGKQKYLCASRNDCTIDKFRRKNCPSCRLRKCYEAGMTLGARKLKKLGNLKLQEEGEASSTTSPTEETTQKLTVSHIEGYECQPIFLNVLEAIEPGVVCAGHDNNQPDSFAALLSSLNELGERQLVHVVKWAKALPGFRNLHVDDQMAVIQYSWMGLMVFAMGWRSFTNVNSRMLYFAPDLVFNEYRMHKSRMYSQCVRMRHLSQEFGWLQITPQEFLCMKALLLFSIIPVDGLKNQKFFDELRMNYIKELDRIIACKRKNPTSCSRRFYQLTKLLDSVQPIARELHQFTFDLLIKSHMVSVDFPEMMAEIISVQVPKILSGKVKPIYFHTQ
guinea pig Sigma Receptor, Non-selective Binding, SIGMAR1 (gene 100135589), sequence (Q60492 whole entry, looked up): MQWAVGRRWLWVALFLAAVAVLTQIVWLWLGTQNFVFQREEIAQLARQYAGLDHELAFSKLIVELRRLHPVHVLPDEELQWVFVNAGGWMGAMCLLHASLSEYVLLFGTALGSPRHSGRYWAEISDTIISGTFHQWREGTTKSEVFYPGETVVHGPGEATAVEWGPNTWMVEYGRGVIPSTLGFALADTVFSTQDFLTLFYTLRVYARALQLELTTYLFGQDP
Nuclear receptor subfamily 1 group I member 2 (Homo sapiens), sequence (O75469 whole entry, looked up): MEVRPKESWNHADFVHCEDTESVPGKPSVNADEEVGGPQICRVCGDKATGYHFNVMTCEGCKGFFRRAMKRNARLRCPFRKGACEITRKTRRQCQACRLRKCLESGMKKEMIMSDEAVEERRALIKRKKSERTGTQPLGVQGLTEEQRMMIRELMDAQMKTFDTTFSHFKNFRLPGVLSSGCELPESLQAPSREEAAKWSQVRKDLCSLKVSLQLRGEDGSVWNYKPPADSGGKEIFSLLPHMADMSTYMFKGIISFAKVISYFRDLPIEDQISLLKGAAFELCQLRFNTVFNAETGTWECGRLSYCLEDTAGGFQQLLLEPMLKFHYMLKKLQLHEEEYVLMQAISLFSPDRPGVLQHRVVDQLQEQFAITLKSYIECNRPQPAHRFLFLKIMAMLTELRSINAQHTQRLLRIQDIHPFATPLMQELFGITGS

Compound: O=[Si]=O
- outcome [1]: inactive
- outcome [2]: inactive
- outcome [3]: inactive
- outcome [4]: inactive

Compound: CCCCCCCC(=O)OC
- outcome [1]: inactive
- outcome [3]: inactive
- outcome [4]: inactive

Compound: CCCCCCC(C=O)=Cc1ccccc1
- outcome [4]: inactive

Compound: COC(=O)CCC(=O)OC
- outcome [1]: inactive
- outcome (PGR (gene 5241)): inactive

Compound: C/C=C/c1ccc(OC)cc1
- outcome [4]: inactive

Compound: O=C(O)c1[nH]n(-c2ccc(S(=O)(=O)O)cc2)c(=O)c1N=Nc1ccc(S(=O)(=O)O)cc1
- outcome [1]: inactive
- outcome [5]: inactive

Compound: Cc1ccc(-c2cc(C(F)(F)F)nn2-c2ccc(S(N)(=O)=O)cc2)cc1
- outcome [1]: inactive
- AC50 [6]: 33.7 µM (active)
- AC50 [7]: 72.6 µM (active)
- outcome [8]: inactive

Compound: C=CCCCCCCCCCCCC
- outcome [6]: inactive
- outcome [7]: inactive
- outcome [4]: inactive

Compound: O=C(Oc1ccccc1)c1cccc(C(=O)Oc2ccccc2)c1
- outcome [6]: inactive
- outcome [7]: inactive
- outcome [4]: inactive
- outcome [9]: inactive

Compound: Cc1c(C)c2c(c(C)c1O)CCC(C)(COc1ccc(CC3SC(=O)NC3=O)cc1)O2 (configuration not stated)
- outcome [1]: inactive
- AC50 [6]: 27.4 µM (active)
- outcome [7]: inactive
- outcome [3]: inactive
- outcome [4]: inactive
- outcome [8]: inactive
- AC50 [10]: 35 µM (active)

Compound: CCCCC(CC)COC(=O)CCCCCCCC(=O)OCC(CC)CCCC (configuration not stated)
- outcome [4]: inactive

Compound: CC(=O)OC1CC(C)OC(C)O1 (configuration not stated)
- outcome [4]: inactive

Compound: NCCOCCOCCN
- outcome [6]: inactive
- outcome [7]: inactive
- outcome [4]: inactive

Compound: CC1=C(C)S(=O)(=O)CCS1(=O)=O
- outcome [1]: inactive
- outcome [6]: inactive
- outcome [7]: inactive
- outcome [9]: inactive
- outcome (PGR (gene 5241)): inactive

Compound: CCCCCCCCCCCCCCOS(=O)(=O)O
- outcome [1]: inactive
- outcome [3]: inactive
- outcome [4]: inactive
- AC50 [9]: 3.99 µM (active)
- AC50 [11]: 2.14 µM (active)
- AC50 [12]: 7.25 µM (active)
- AC50 [13]: 1.78 µM (active)

Compound: Cc1cn([C@H]2C=C[C@@H](CO)O2)c(=O)[nH]c1=O
- outcome [4]: inactive

Compound: Cc1cc(SC2=C(O)C[C@@](CCc3ccc(N)cc3)(C(C)C)OC2=O)c(C(C)(C)C)cc1CO
- outcome [6]: inactive
- outcome [7]: inactive
- outcome [10]: inactive
- outcome [14]: inactive

Compound: O=C(N[C@@H](c1ccccc1)[C@@H]1CCCCN1)c1cccc(C(F)(F)F)c1Cl
- outcome [1]: inactive
- outcome [15]: inactive
- outcome [3]: inactive
- outcome [4]: inactive
- outcome [9]: inactive
- AC50 [14]: 25 µM (active)

Compound: O=C(NS(=O)(=O)/C=C/c1cccs1)c1ccc(F)cc1Br
- outcome [1]: inactive
- outcome [6]: inactive
- outcome [3]: inactive
- outcome [4]: inactive
- AC50 [13]: 40.7 µM (active)

Compound: CCCCCCC(CCCCCCCCCCC(=O)OCC(COC(C)=O)OC(C)=O)OC(C)=O (configuration not stated)
- outcome [1]: inactive
- outcome [3]: inactive
- outcome [4]: inactive
- outcome [9]: inactive
- outcome [13]: inactive

Compound: CCOCCOCCO
- outcome [6]: inactive
- outcome [7]: inactive
- outcome [13]: inactive
